# This is a sample that favours compounds with a hit; in the whole collection about 6.6% have one here.
# CSC inhib = cancer stem cell viability inhibitors, primary screen, luminescence; cancer stem cell-like cells viability; inhibition, % at 7.5 µM; hit rate 1.1% among 300,000; AID 2717, 2010; in the data active = inhibition above about 75%; inconclusive = no clear call, values can overlap the other calls; tested in HMLE shEcad cells
# NR3A LBD binder = binders of NR3A ligand-binding domain, primary screen, biophysical, differential scanning fluorimetry, uHTS | Glutamate receptor ionotropic, NMDA 3A (GRIN3A) ligand-binding domain | NR3A LBD differential scanning fluorimetry, Tm shift; 0% = protein alone, 100% = glycine-bound protein | Tm shift relative to glycine control, % at 25 µM | hit rate 2.5% among 340,000;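 active = melting temperature shift of at least 10% of the positive control shift, at one fixed dose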
# Mdm2-MdmX inh = inhibitors of human Mdm2-MdmX association, primary screen, cell-based, luminescence, split luciferase, SaOS-2, uHTS; inhibition, % at 8 µM; SaOS-2 split-luciferase Mdm2/MdmX complementation; AID 485346, 2010; Protein Mdm4 (Homo sapiens) + E3 ubiquitin-protein ligase Mdm2 (Homo sapiens), …; hit rate 3% among 330,000;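 active = inhibition of at least 50% at 8 µM in the primary screen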
# Gli-Sufu antag = Gli-Sufu pathway antagonists, primary screen, luciferase luminescence, Sufu-KO-LIGHT cells, uHTS; AID 588413, 2011; hit rate 0.74% among 340,000; inhibition, % at 5 µM; Sufu-KO-LIGHT fibroblasts, Gli luciferase reporter luminescence;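 active = inhibition above about 55%, limit read from the data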;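 note: 0% = DMSO-treated cells and 100% = wells with medium but no cells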
# Beta apoptosis = inhibitors of cytokine-induced beta cell apoptosis, primary screen, luminescence; INS-1E cytokine-induced death, ATP luminescence, 48 h; percent of positive-control rescue, neutral wells zero; protection from apoptosis, % (no concentration beside the values); hit rate 0.8% among 300,000; AID 435005, 2010;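 active = Every replicate reaches about 75%, or at least half do and their mean reaches it too, limit read from the data; inconclusive = At least half of replicates reach the limit but their mean does not; inactive = Under half of replicates reach the limit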;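 note: 0% = cytokine-treated negative control wells and 100% = positive control rescue; higher means more ATP so stronger rescue from cytokine killing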
# MPTP inh = mitochondrial permeability transition pore inhibitors, primary screen, biochemical, isolated mouse mitochondria, absorbance. Ca2+ swelling absorbance, 30 min. inhibition, % at 10 µM. hit rate 1.4% among 360,000. AID 602449, 2012;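 active = inhibition of 50% or more, scaled per plate between neutral and stimulator controls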;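 note: 0% = DMSO wells given calcium and 100% = 1 mM EGTA wells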
# Mdm2 MdmX conf = Mdm2-MdmX complex disruptors, retested hits, confirmation, luminescence, single concentration; shares compounds with Mdm2-MdmX inh; Mdm2-MdmX binding, luminescent assay; inhibition, % at 8 µM; hit rate 55% among 10,000; in the data active = inhibition above about 40%
# Full FLuc ctr = full-length luciferase signal inhibition, confirmation, counter-screen for Mdm2/MdmX interaction inhibitor project, cell-based, single concentration, SaOS-2 | AID 504607, 2011 | SaOS-2 full-length luciferase counterscreen, luminescence | inhibition, % at 8 µM | hit rate 77% among 6,200 | shares compounds with Mdm2-MdmX inh;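 active = mean inhibition at 8 µM reaching about 37%, which flags the compound as non-specific, limit read from the data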;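 note: p53-null SaOS-2 cells with luciferase driven by a doxycycline-inducible promoter; compound on cells about two nights before reading with doxycycline added after day one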
# The depositor's hits bear a star; ? = inconclusive; . = no result shown.
SMILES,CSC inhib,NR3A LBD binder,Mdm2-MdmX inh,Gli-Sufu antag,Beta apoptosis,MPTP inh,Mdm2 MdmX conf,Full FLuc ctr
CCOC(=O)c1ccccc1NC(=O)Cn1c(-c2nonc2N)nc2ccccc21,55,-10,61*,48,28,4,55*,77*
Cc1ccc(C(=O)c2cc([N+](=O)[O-])ccc2N2CCOCC2)c(C)c1,57,-3,67*,47,24,5,58*,97*
Nc1nccnc1C(=O)OCC(=O)NCCc1ccc(Cl)cc1,.,-4,-22,-15,-7,-1,.,.
Cc1ccc(C(=O)O/N=C(\N)c2ccccn2)c(C)c1,-3,-3,99*,73*,-8,-1,98*,51*
Cc1ccn2c(=O)c(C(=O)NC3CCCCC3C)c(O)nc2c1 (stereo not given),21,0,67*,-3,.,0,67*,68*
CCN(c1ccccc1)S(=O)(=O)c1cccc(C(=O)N2CCN(S(=O)(=O)c3ccccc3)CC2)c1,.,0,34,9,3,1,.,.
Cn1cccc1/C=N/NC(=O)c1sc2cc(Cl)ccc2c1Cl,-3,.,73*,.,42,.,36,48*
C[C@@H]1CN([C@@H](C)CO)C(=O)c2cc(Br)cnc2O[C@@H]1CN(C)Cc1cncnc1,.,.,.,.,.,-1,.,.
N#Cc1c2ccc([N+](=O)[O-])cc2[n+]([O-])n1-c1ccccc1,.,.,77*,.,101*,-1,35,.
CN(C)CCCNCCCNC(=O)c1ccncc1,-6,1,4,2,-4,-2,.,.
Cc1c(C(=O)OCC(=O)Nc2ccc(S(N)(=O)=O)cc2)oc2c1ccc1ccccc12,.,18*,52*,7,.,0,23,.
CCCn1c2ccccc2c2cnn(CC(=O)NC3CCCC(C)C3C)c(=O)c21 (stereo not given),-14,2,89*,14,-6,2,-2,.
CCOC(=O)N1CCN(C(=O)CSc2nnc(-c3cccc(OC)c3)o2)CC1,4,-2,-5,-1,-1,-2,.,.
COc1ccc(NC(=O)C2Cc3c(-c4ccncc4)ccnc3O2)cc1OC (stereo not given),.,.,.,.,.,-2,.,.
Cc1sc2nc[nH]c(=O)c2c1-c1ccc(Cl)cc1,-2,-3,12,4,-3,1,.,.
COc1ccc(OC)c(-c2nn(-c3ccccc3)cc2C(=O)NCC(c2ccco2)N2CCCC2)c1 (stereo not given),-9,1,13,3,-7,0,.,.
COc1ccc2[nH]c3c(c2c1)CCN1C(=O)C(CC(=O)NCCc2ccccn2)C[C@H](C(=O)N(C(C)C)C(C)C)[C@@]31C (stereo not given in full),.,3,16,4,.,-1,.,.
CCc1nnc(SCC(=O)Nc2nc(C)c(C(=O)N(C)C)s2)n1CC,-9,5,11,-1,-3,-2,.,.
CCOC(=O)C(=CNc1nc(-c2ccccc2)c(C(=O)Nc2ccc(-c3ccccc3)cc2)s1)C(=O)OCC,6,2,71*,13,.,2,15,.
O=S(=O)(Nc1ccc(S(=O)(=O)Nc2ccccc2)cc1)c1ccccc1,2,1,-5,4,-8,1,.,.
COc1ccc(N2CC(C(=O)N/N=C/c3ccc(C)cc3)CC2=O)cc1 (stereo not given),50,0,52*,4,3,2,62*,53*
O=C(c1ccc(Cl)c(Cl)c1)N1CCC(=O)N(C(COCc2cccc(Cl)c2)Cc2ccccc2)CC1 (stereo not given),45,-14,54*,14,14,1,24,.
O=C1NC[C@H](CCCCN2C[C@H](Cc3ccc(O)cc3)N(CCc3ccc(O)cc3)C(=O)C2=O)N(Cc2ccccc2)C1=O,.,.,.,.,.,0,.,.
COc1ccc(C(=O)O/N=C(\N)c2ccccn2)cc1,10,0,97*,-25,4,1,94*,24
COc1ccc(C2N=C(c3ccccc3)C(C)(C)N2O)cc1 (stereo not given),.,-1,18,-10,.,0,.,.
SMILES,CSC inhib,NR3A LBD binder,Mdm2-MdmX inh,Gli-Sufu antag,Beta apoptosis,MPTP inh,Mdm2 MdmX conf,Full FLuc ctr
COC(=O)Nc1ccc(S(=O)(=O)N2CCCCC2)cc1,12,1,16,8,3,0,.,.
CC(C)(C)OC(=O)N1Cc2ccccc2C[C@H]1C(=O)NCC(=O)Nc1ccc2c(c1)OCCO2,-8,1,64*,34,4,-2,66*,67*
COC(=O)c1ccc(NC(=O)CNC(=O)c2sc3ccccc3c2Cl)cc1,.,0,94*,-19,6,1,49*,93*
CCN(CC)C(=O)C1=C(C)N(CCCOC)C(=O)C(CC(=O)NCCCN(C)C)C1 (stereo not given),.,.,.,.,.,-1,.,.
Cc1ccc(-n2ncc3c2CCCC3NC(=O)CCn2ccnc2C)cc1C (stereo not given),12,2,15,23,2,0,.,.
CC(NC(=O)CSC(=S)N1CCCC1)c1ccc(S(N)(=O)=O)cc1 (stereo not given),-5,2,6,-11,-2,-1,.,.
CN(C)S(=O)(=O)c1ccc(Cl)c(NC(=O)CN2CCCCCC2)c1,23,0,-7,4,0,0,.,.
CC(C)CCn1c(-c2nonc2N)nc2ccccc21,-3,-24,47,-9,-1,1,.,.
CCCCNc1c(-c2ccc(SC(C)CC)cc2)nc2cnccn12 (stereo not given),107*,-3,52*,-42,14,7,11,.
COc1cccc(C(=O)N2CCCN(C)CC2)c1OC,57,-3,1,1,0,0,.,.
COC(=O)c1ccc(COC(=O)C2CCN(S(=O)(=O)c3ccccc3C(=O)OC)CC2)cc1,3,0,19,0,-3,0,.,.
CC(=O)Nc1ccc(SCc2csc(C)n2)cc1,-10,1,-4,3,-3,0,.,.
CN(C)c1ccc(-c2cc(O)c3ncccc3c2)cc1,115*,-7,92*,0,88*,2,84*,50*
Cc1ccc(NS(=O)(=O)c2cc([N+](=O)[O-])ccc2N/N=C/c2sc(N3CCOCC3)nc2-c2ccccc2)c(C)c1,8,-2,86*,7,75*,24,22,.
